Our source for the growth values is PubChem BioAssay (NCI).

The panel holds about 83,000 compounds, 20% with a hit somewhere; the sample as a whole holds those more often.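 Single-concentration screen, 48 h exposure, 96-well plates. Endpoint: percent growth. Below 10 = active.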 Values without a mark were called inactive. The source made the active and inactive calls.

Some test systems named below: HT29 colon; SNB-75 CNS; SNB-19 CNS; U251 CNS; PC-3 prostate; UACC-62 melanoma; LOX IMVI melanoma; SK-MEL-28 melanoma; HCT-15 colon; SK-MEL-5 melanoma.
Holding throughout (assay): NCI-60 one-dose screen, 48 h (100 = growth as untreated, 0 = no growth, -100 = all killed)
Holding throughout (conditions): 10 µM unless noted

For `CC(C)CC1C(=O)N2CCC[C@H]2C2(O)O[C@](NC(=O)C3C=C4c5cccc6[nH]c(Br)c(c56)C[C@H]4N(C)C3)(C(C)C)C(=O)N12` (stereo not given in full), the growth with HT29 colon is 53.2%; in the test with SNB-75 CNS, 35.5%; in the test on SNB-19 CNS, 69.9%; with U251 CNS, 53.4%; in the test with PC-3 prostate, 20.4%; with UACC-62 melanoma, 56.4%. For the same compound, the growth was 62.5% in the test with LOX IMVI melanoma and 91.3% in the test with SK-MEL-28 melanoma.
Consider `COc1cc(/C=C/C(=O)Nc2cccnc2Nc2ccc(F)cc2)cc(OC)c1OC`, for which the growth is 99% in the test with HCT-15 colon; 91.2% with HT29 colon; 91.1% in the test with SNB-19 CNS; 70.8% in the test on U251 CNS; 95.8% in the test on SK-MEL-5 melanoma; 94.7% in the test on UACC-62 melanoma. Besides, the values for the growth with LOX IMVI melanoma and with SK-MEL-28 melanoma were 100% and 103%, respectively.
Turning to `CC(C)c1c(C(=O)c2ccccc2)c(-c2ccccc2)c(-c2ccc(F)cc2)n1CC[C@@H](O)C[C@@H](O)CC(=O)O`, the growth in the test with HCT-15 colon was 47.5%; in the test on HT29 colon, 106%; with SNB-19 CNS it was 57.4%; with PC-3 prostate, 37%; in the test with UACC-62 melanoma, 16.6%; with SK-MEL-28 melanoma, 65.4%.
As to `Cc1cc(NS(=O)(=O)c2ccc(-c3cnc(C4CC4)o3)cc2)ccc1Cl`, the growth is 17% in the test with HCT-15 colon; -17.1% (active) in the test with HT29 colon; 44.3% in the test on SNB-19 CNS; 24.7% in the test on PC-3 prostate; 26.4% in the test on UACC-62 melanoma; 46.5% in the test with LOX IMVI melanoma. Besides, the growth with SK-MEL-28 melanoma was 50.5%.
On to `Cn1c(NCCc2ccc(O)c(O)c2)nc2c1c(=O)n(Cc1ccc(Cl)c(Cl)c1)c(=O)n2C`, for which the growth in the test on HCT-15 colon is 45.7%; with HT29 colon it was 94.4%; in the test on SNB-19 CNS it was 84.3%; with U251 CNS, 77.9%; in the test with SK-MEL-5 melanoma, 65.4%; in the test with UACC-62 melanoma, 73.9%. The growth in the test with LOX IMVI melanoma was 86.5%; in the test with SK-MEL-28 melanoma, 77.3%.
`COc1cccc(/C=C2\Oc3cc(OCCN4CCCC4)ccc3C2=O)c1`: the growth was 67% in the test with HCT-15 colon; 35.2% in the test with HT29 colon; 102% in the test on SNB-19 CNS; 92.1% in the test on U251 CNS; 83.6% in the test with PC-3 prostate; 106% with UACC-62 melanoma. Besides, the growth was 76.1% with LOX IMVI melanoma and 102% in the test on SK-MEL-28 melanoma.
With `CC[C@@H](C(=O)[C@@H](C)[C@@H](O)[C@H](C)[C@@H]1O[C@@H]([C@@H](CC)C(=O)O)CC[C@@H]1C)[C@H]1OC2(C=C[C@@H](O)[C@]3(CC[C@@](C)([C@H]4CC[C@](O)(CC)[C@H](C)O4)O3)O2)[C@H](C)C[C@@H]1C` (stereo not given in full), the growth in the test on HCT-15 colon is 19.8%; in the test with HT29 colon, 13.5%; with SNB-19 CNS, -33.7% (active); in the test on U251 CNS, 0.353% (active); with PC-3 prostate, 31.2%; in the test with UACC-62 melanoma it was -96.2% (active). For the same compound, the figures for the growth in the test with LOX IMVI melanoma and in the test on SK-MEL-28 melanoma were 8.3% (active) and -89.8% (active), respectively.
As to `O=C(O)c1ccc(NC(=O)c2ccc(-c3cccc([N+](=O)[O-])c3)o2)cc1`, the growth in the test with HCT-15 colon was 99.2%; with HT29 colon, 104%; in the test on SNB-19 CNS, 92%; with U251 CNS, 96.8%; in the test on SK-MEL-5 melanoma, 101%; in the test on UACC-62 melanoma, 98.4%. The results for the growth in the test with LOX IMVI melanoma and with SK-MEL-28 melanoma were 95.3% and 107%, respectively.
On to `CC(O)CN(CC(C)O)c1ccc2c(c1)Cc1cc([N+](=O)[O-])ccc1-2` (stereo not given), for which the growth with HCT-15 colon is 83.5%; in the test on HT29 colon, 103%; in the test on SNB-19 CNS it was 98.9%; with U251 CNS, 102%; in the test on SK-MEL-5 melanoma, 103%; in the test on UACC-62 melanoma, 95.7%. In addition, the growth in the test with LOX IMVI melanoma is 96.2%; with SK-MEL-28 melanoma it was 109%.
For `Cc1cc(N2CCCC2)nc(NC2CCCC(Nc3ccnc4cc(Cl)ccc34)C2)n1` (stereo not given), the growth in the test on HCT-15 colon was -52% (active); in the test on HT29 colon it was -70% (active); with SNB-19 CNS it was -20.3% (active); in the test on PC-3 prostate, -58.1% (active); in the test on UACC-62 melanoma, -79.8% (active); with LOX IMVI melanoma, -94.2% (active). In the test on SK-MEL-28 melanoma, the growth is -77.5% (active).
Take `COc1ccc(C(=O)COc2cccc(/C=C3\CSc4ccccc4C3=O)c2)cc1`: the growth with HCT-15 colon is -54.1% (active); in the test on HT29 colon it was -88.2% (active); in the test with SNB-19 CNS it was 63.6%; in the test on U251 CNS, -86.7% (active); in the test on UACC-62 melanoma it was -72% (active); in the test with LOX IMVI melanoma, -100% (active). Further, in the test with SK-MEL-28 melanoma, the growth was -62.3% (active).
Consider `O=C1/C(=C(/c2ccccc2)N2CCOCC2)Cc2ccccc21`, for which the growth with HT29 colon was 8.82% (active); in the test with SNB-75 CNS, 50.3%; in the test on SNB-19 CNS, 78.1%; in the test on U251 CNS, 9.15% (active); in the test on PC-3 prostate, 12.2%; in the test with UACC-62 melanoma, 48.6%. Besides, the values for the growth in the test with LOX IMVI melanoma and in the test with SK-MEL-28 melanoma were -58.3% (active) and -28.9% (active), respectively.
Take `NC(CSC(c1ccccc1)(c1ccccc1)c1ccc(Cl)cc1)C(=O)O` (stereo not given): the growth is 2.26% (active) in the test with HT29 colon; 20.9% in the test with SNB-75 CNS; 37.9% with SNB-19 CNS; 12.2% in the test with U251 CNS; 10.6% in the test with SK-MEL-5 melanoma; 7.9% (active) in the test with UACC-62 melanoma. Moreover, the figures for the growth in the test with LOX IMVI melanoma and in the test on SK-MEL-28 melanoma were 36% and 33.4%, respectively.
As to `CCc1nc(N)nc(N)c1C#CC(C)c1ccc(-c2ccncc2)cc1Cl` (stereo not given), the growth was 4.74% (active) in the test on HT29 colon; -9.88% (active) in the test with SNB-75 CNS; 20.9% in the test with SNB-19 CNS; 13.8% in the test on U251 CNS; 21.6% in the test with PC-3 prostate; 13.2% with UACC-62 melanoma. In addition, the growth in the test on LOX IMVI melanoma is 13.9%; in the test with SK-MEL-28 melanoma, 40.4%.
Take `NC(=O)c1cc(Br)ccc1NC(=O)/C=C/c1ccccc1`: the growth in the test on HT29 colon is 13.9%; in the test with SNB-75 CNS it was -7.05% (active); in the test with SNB-19 CNS, 47.2%; in the test on U251 CNS, 28.7%; in the test on SK-MEL-5 melanoma, 12.2%; with UACC-62 melanoma, 43%. Moreover, the growth with LOX IMVI melanoma is 52.1%; in the test with SK-MEL-28 melanoma, 42.2%.
